Screens (PubChem BioAssay)
GLP-1R agonist = qHTS of GLP-1 Receptor Agonists. Potency, µM (top dose mostly 45.6 µM), without a hit: at the highest dose activation, usual class: activators. hit rate 0.007% among 380,000. AID 624172, 2012. HEK293 GLP-1R CRE-luciferase, luminescence, 4-6 h; cells express a hypersensitive GLP-1R form. Glucagon-like peptide 1 receptor (Homo sapiens), P43220; further: % of control where 0% means no effect
PTHR1 ag = qHTS for PTHR1 Agonists: Primary Screen; HEK293 GP2 PTHR1 cells, GloSensor cAMP luminescence, 1 h; Potency, µM (series often up to 115 µM), inactives show at the highest dose activation, most hits filed as activators; hit rate 0.075% among 410,000; further: nearly all actives have a fitted effect of over 55% in size
Target sequence (Q03431 whole entry, looked up): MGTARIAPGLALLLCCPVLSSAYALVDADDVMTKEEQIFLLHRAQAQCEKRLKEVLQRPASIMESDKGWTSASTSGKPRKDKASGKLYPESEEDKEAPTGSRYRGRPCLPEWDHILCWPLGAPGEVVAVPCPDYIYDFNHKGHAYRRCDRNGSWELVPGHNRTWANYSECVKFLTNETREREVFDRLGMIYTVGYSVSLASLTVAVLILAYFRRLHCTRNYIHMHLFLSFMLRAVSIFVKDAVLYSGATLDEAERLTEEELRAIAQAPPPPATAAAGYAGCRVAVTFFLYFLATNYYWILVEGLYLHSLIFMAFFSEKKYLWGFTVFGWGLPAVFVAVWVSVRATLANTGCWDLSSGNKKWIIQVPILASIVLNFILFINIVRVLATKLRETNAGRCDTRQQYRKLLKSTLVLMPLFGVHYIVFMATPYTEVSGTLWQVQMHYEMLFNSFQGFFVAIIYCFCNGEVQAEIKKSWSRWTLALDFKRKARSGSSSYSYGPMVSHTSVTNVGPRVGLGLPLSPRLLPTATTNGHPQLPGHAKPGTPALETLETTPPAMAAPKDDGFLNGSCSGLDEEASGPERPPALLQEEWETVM
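HEK-293-derived GP2 cells expressing PTHR1 and a GloSensor cAMP reporter, 3,000/well, plated overnight, given luciferin plus IBMX (each 0.5 mM as added) for 1 h at 37 °C, then compound for 1 h at 37 °C. Luminescence was read after 15 min at room temperature.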
RGS4 inhibitor = Inhibitors of Regulator of G Protein Signaling (RGS) 4: qHTS; Regulator of G-protein signaling 4 (Homo sapiens), P49798; Transcreener GDP fluorescence polarization, RGS4-accelerated GTP hydrolysis; Potency, µM (highest dose often 114 µM), without a hit: at the top dose activity change, negative = inhibition, hits mostly inhibitors; hit rate 0.039% among 390,000; AID 504845, 2011; further: on the % scale 0 is the no-effect control and ±100 the full control effect; nearly all actives have a fitted effect of over 75% in size
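MLSMR compounds (23 nl, pin-transferred) preincubated 10 min at room temperature with a 500nM (2x) first reagent, then RGS4 at 900nM (2x) plus Transcreener GDP mix added; fluorescence polarization (620/688 nm) read before and after 90 min at 30 °C.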
GLP1R cytotox = qHTS of GLP-1 Receptor Inverse Agonists: Cytotox Screen; HEK293 cAMP-luciferase reporter cells, luminescence, 24 h; Potency, µM (top dose mostly 38.3 µM), for the others: at the highest dose activity change, negative = inhibition, usual class: inhibitors; hit rate 0.13% among 410,000; AID 624418, 2012;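 further: loss of luciferase light is scored as toxicity; on the % scale 0 is the no-effect control and ±100 the full control effect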
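Quantitative HTS format, 1536 wells, 200 cells/uL seeded. Compounds: 23 nL, 24 h, 37 °C. Detection: luciferase reagent, luminescence at 12 min RT; decreased signal taken as cytotoxic.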
GLP-1R inv ag = qHTS of GLP-1 Receptor Inverse Agonists (Inhibition Mode) | Glucagon-like peptide 1 receptor (Homo sapiens), P43220 | HEK293 GLP-1R CRE-luciferase, luminescence, 24 h; GLP-1R form is constitutively active | Potency, µM (series often up to 38.3 µM), without a hit: top-dose activity change, negative = inhibition, actives largely listed as inhibitors | hit rate 1.6% among 410,000; further: on the % scale 0 is the no-effect control and ±100 the full control effect; nearly all actives have a fitted effect of over 55% in size
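Luminescence readout: a drop in cAMP-driven luciferase signal flags inverse agonism at a constitutively active GLP-1R stably expressed in HEK293. Compound exposure lasted 24 hr at 37 deg C, 5% CO2.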
The depositor's hits bear a star; i = inactive; ? = inconclusive; · = not tested or not shown; ! = not confirmed by another sample; [ ] = another dose, or the depositor's remark. Rows were chosen to be rich in hits. Some 1.7% of all compounds tested hit in one or more screens of this group. The call rests on the fitted dose curve; in most records, active means well fitted curve in the direction sought with a large enough effect; inconclusive means small, poorly fitted or top-dose-only effect, or another doubt; inactive means no such curve, though single readings can be large; an effect the other way counts as inactive or inconclusive. Potency means the concentration at half of the fitted maximal effect.

SMILES | GLP-1R agonist | PTHR1 ag | RGS4 inhibitor | GLP1R cytotox | GLP-1R inv ag
O=C(O)CC(NS(=O)(=O)c1ccc(Br)s1)c1ccccc1 (stereo not given) | · | ? | 18% | 2% | 11%
CCN(CCCNc1ncnc2nc[nH]c12)c1cccc(C)c1 | 2% | -34% | 14% | 12% | -25%
N#CNC(=Nc1ccccc1)SCc1ccc(C(=O)O)cc1 | 0% | i | ? | -3% | 21%
CC(C)c1ccc(NC(=O)C(NS(=O)(=O)c2ccc3c(c2)CCC(=O)N3)c2ccccc2)cc1 (stereo not given) | · | -12% | 4% | -3% | 0%
CCC(C)NCCCOc1ccc(Cl)cc1C(C)(C)C (stereo not given) | -13% | -16% | 32% | 63% | -10%
CCCCCCCCc1ccc(-c2ccc(C(=O)O)cc2)cc1 | · | · | 21µM* | · | ·
C[C@@H]1O[C@@]2(CS1)CN1CCC2CC1 | -2% | · | · | · | ·
O=C(CSc1nnc(Cc2cccs2)n1CCc1ccccc1)N1CCCc2ccccc21 | -8% | -8%[57.5 µM] | 17% | -35% | 10µM*
Cc1cc(C)n(-c2nc3ccccc3nc2N2CCC(C)CC2)n1 | -1% | i | -13% | 28% | 0%
COc1ccc(OC)c(CNS(=O)(=O)c2cn(C)cn2)c1 | -5% | -2% | -10% | 1% | -7%
Cc1ccc(C2c3[nH]c4ccccc4c3CCN2C(=O)Nc2ccc(C)c(C)c2)cc1 (stereo not given) | · | -15% | -1% | -8% | 7.9µM*
Cc1cccc(NCc2ccccc2OCc2ccccc2F)c1 | -1% | -42% | -28% | 18% | 10µM*
COc1cc(NC(=O)c2ccccc2)c(OC)cc1NC(=O)CN1CCOCC1 | 7% | -14%[57.5 µM] | -6% | -15% | 25%
COc1ccccc1N1CCN(Cc2nc(-c3ccc(F)cc3)oc2C)CC1 | 7% | -30% | 16% | -3% | ?
OC(c1ccccc1)(c1nc(/C=C/c2ccc(C(F)(F)F)cc2)cs1)C(F)(F)F (stereo not given) | -2% | -6% | · | ? | 7.9µM*
COC(=O)c1cc(NC(=O)Nc2ccccc2)ccc1Cl | -9% | -7% | -27% | -16% | 10µM*
CCOC(=O)C(C)N1C(=O)S/C(=C/c2cc(C)n(-c3ccncc3)c2C)C1=O (stereo not given) | 7% | -17% | -10% | -23% | ?
C/C(=N\NC(=O)c1cc(C)nc2ccccc12)c1ccccn1 | -6% | -96% | 14% | 3.2µM* | ?
COc1cccc(NC(=O)CSc2nc3c(sc4ccccc43)c(=O)n2CCCN2CCCC2)c1 | 15% | ? | -32% | ? | 10µM*
Cc1cccc(NS(=O)(=O)c2cccc(C(=O)NCC3(N4CCCCC4)CCCCC3)c2)c1 | -4% | 9% | -14% | -16% | ?
Cc1ccc(S(=O)(=O)N2CCOCC2)cc1NC(=O)COC(=O)CNC(=O)c1ccc(Oc2ccccc2)cc1 | 3% | i | 13% | 12% | 17%
Cc1ccc2nc(COc3ccccc3NC(=O)c3ccccc3F)cc(=O)n2c1 | · | i | 15% | -4% | 2%
CCCNCC1C(Oc2ccc(Cl)cc2Cl)C(=O)N1c1cccc(C)c1C (stereo not given) | 0% | -1% | 4% | ? | ?
c1ccc2[nH]c(-c3cscn3)nc2c1 | 3% | -6% | 19% | 6% | 1%
CCOC(=O)c1c(NC(=O)C2COc3ccccc3O2)sc2c1CC(C)(C)NC2(C)C (stereo not given) | 5% | i | 15% | -28% | 3.2µM*
SMILES | GLP-1R agonist | PTHR1 ag | RGS4 inhibitor | GLP1R cytotox | GLP-1R inv ag
COc1cc(C(=O)Nc2nnc(S(=O)(=O)N(C)c3ccccc3)s2)cc(OC)c1OC | · | -10% | -2% | -8% | 16%
C=CCC[C@@H](Cc1ccc(F)cc1)C(=O)OC[C@@H](NC(=O)[C@@H](CC=C)CC(=O)N[C@@H](CO)Cc1ccccc1)C(C)(C)C | -2% | -23% | -7% | -22% | 10µM*
Cc1ccc(-c2nc(CS(=O)(=O)CC(=O)Nc3ccc(Br)cc3F)c(C)o2)cc1 | · | i | -12% | 1% | -9%
COc1ccc(C(=O)Nc2ccc3c(c2)N(C2CCCC2)C(=O)c2ccccc2S3)cc1OC | · | i | -32% | 0% | ?
CC(C)Oc1ccc(C(=O)/C(=C\c2cccs2)c2nc3ccccc3o2)cc1 | 8% | -13% | -18% | 9% | 7.1µM*
CCN(C(=O)CC(C)C)c1nnc(Cn2nnc3ccccc32)s1 | 11% | -2% | -3% | 2% | 40%
Cn1c(=O)c(=O)n(C)c2cc(C(=O)NCc3ccccc3Cl)ccc21 | · | -17% | -3% | -3% | 10%
CCN(CC)CCNC(=S)Nc1ccc2nc(N3CCN(CC)CC3)cc(C)c2c1 | 6% | -7% | -35% | ? | 2.5µM*
COCCNC(=S)NN=C1CCCCC1 | -1% | 9% | -19% | -1%[7.66 µM] | -9%[7.66 µM]
CCOc1ccc(NC(=O)NC23CC4CC(CC(C4)C2)C3)cc1 | 9% | -92% | 2% | -8% | 2.5µM*
O=C(CSc1cccc[n+]1[O-])c1cc(Cl)ccc1Cl | 7% | i | 6% | 0.89µM* | ?
OCOCCCn1c(C2CCCN2c2nc(-c3ccc(F)cc3)cs2)nc2cc(Cl)c(N3CCCCC3)cc21 (stereo not given) | -4% | -20% | -3% | -39% | 7.9µM*
COc1ccccc1NC(=O)CSc1nc2c(oc3ccccc32)c(=O)n1-c1ccc(C)cc1 | · | i | 10% | -3% | 12%
CCOc1ccccc1C1c2[nH]c3ccccc3c2C[C@H]2C(=O)N(C3CCN(Cc4ccccc4)CC3)CC(=O)N12 (stereo not given in full) | 8% | -11% | 10% | -4% | ?
O=C(NC1CCCC1)C(c1ccncc1)N(CCCN1CCOCC1)C(=O)c1ccc(-c2ccccc2)[nH]1 (stereo not given) | -10% | i | 16% | -5% | 1%
